Results on ten compounds are retold here after PubChem BioAssay (NCI).

This is part of a sample that, as a whole, favours compounds with a hit. Of some 83,000 tested, about 20% had one in any assay.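 Interpretation: 100, growth as untreated; towards 0, rising growth inhibition; 0, no net growth; 0 to -100, cell death. Compounds scoring below 10 were considered active.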 Values without a mark were called inactive. The source made the active and inactive calls.

Common to all, as to test: NCI-60 one-dose screen, 48 h (100 = growth as untreated, 0 = no growth, -100 = all killed)
Common to all, as to settings: 10 µM

The test system of assay [1] is RPMI-8226 leukemia.
For assay [2], the system named is OVCAR-5 ovarian.
Assay [3] concerns OVCAR-4 ovarian.
For assay [4], the system named is SK-OV-3 ovarian.
The test system of assay [5] is IGROV1 ovarian.
Assay [6] deals with OVCAR-3 ovarian.
The test system of assay [7] is HS 578T breast.
The subject of assay [8] is NCI/ADR-RES ovarian.
Assay [9] relates to T-47D breast.
Assay [10] has as its system BT-549 breast.
The test system of assay [11] is MDA-MB-435 melanoma.
In assay [12] the test system is SW-620 colon.
In assay [13] the test system is MCF7 breast.
The test system of assay [14] is HCT-116 colon.
The test system of assay [15] is KM12 colon.
For assay [16], the system named is HCC-2998 colon.
Assay [17] has as its system OVCAR-8 ovarian.

On to `COc1cccc(C2C3=C(COC3=O)N(CCO)c3cc(OC)ccc32)c1` (stereo unspecified), for which the growth in assay [1] is 20.6%; in [2] it was 27.5%; in assay [3], 59.2%; in assay [4] it was 21.6%; in assay [5], 24.3%; in assay [6] it was -50% (active). Moreover, the growth in assay [7] was 15.5%; in assay [8], -12.5% (active); in assay [9], 62.1%; in assay [10] it was 16.9%; in [11], -44.7% (active); in assay [12], 21%. Also, the figures for the growth in assay [13], in [14] and in assay [15] were 23%, 10.6% and -5.83% (active), respectively.
Regarding `COc1ccc(N=C2C(=Nc3ccc(OC)cc3)N(c3ccc(N(C)C)cc3)C(=S)N2c2ccc(OC)cc2)cc1`, the growth in [1] was -12.4% (active); in assay [2], 34.9%; in assay [4], 87.9%; in [5] it was 107%; in [6], 106%; in [7] it was 19.6%. The growth in assay [8] was 95.8%; in [9], 91.1%; in [10], 75.1%; in assay [11], 86.5%; in assay [12], 94.7%; in assay [13] it was 84.9%. Moreover, the growth in [14] was 81.6%; in assay [16], 105%; in [15] it was 86.8%.
Consider `O=C1ON=[N+](c2ccc(Cc3ccc([N+]4=NOC(=O)C4CN4CCOCC4)cc3)cc2)C1CN1CCOCC1` (stereo unspecified), for which the growth in assay [1] is 60.5%; in [17], 80.9%; in assay [3], 53.9%; in [5], 62.3%; in [6] it was 89.1%; in assay [7], 64%. Further, the growth in assay [8] was 63.4%; in assay [9] it was 56.1%; in [10], 60.7%; in assay [11], 4.71% (active); in [12] it was 67.7%; in [13], 45.6%. In addition, the growth in assay [14] is 63.7%; in assay [16], 80.5%; in assay [15], 54.3%.
Consider `COc1cc(OC)cc(-c2cncn2-c2ccc(-c3nc4cc(OC)cc(OC)c4s3)cc2)c1`, for which the growth was 44.6% in [1]; 80.7% in assay [17]; 99.9% in [2]; 70.5% in [4]; 56.1% in assay [5]; 20.3% in assay [6]. The growth was 50.3% in assay [7]; 21.2% in assay [8]; 62.8% in assay [9]; -16.3% (active) in [11]; 20.9% in [13]; 36.8% in assay [14]. Moreover, the growth in assay [16] is 70.2%; in [15], 38.5%.
For the compound `c1ccc([C@H]2CN3CCSC3=N2)cc1`, the growth in assay [1] is 110%; in assay [2], 87.2%; in assay [4] it was 107%; in assay [6] it was 111%; in assay [7] it was 85.7%; in assay [8] it was 103%. Also, the growth is 99.6% in [9]; 102% in [10]; 101% in assay [11]; 98.6% in assay [12]; 94.4% in [13]; 110% in [14]. The growth in assay [16] is 119%; in [15], 109%.
Turning to `C#Cc1ccc(-n2c(/C=C/c3ccc4ccccc4c3)nc3ncccc3c2=O)cc1`, the growth in assay [17] was 38.5%; in assay [2], 105%; in [3], -3.79% (active); in assay [4], 68.9%; in [5] it was 52.7%; in assay [6], 17%. For the same compound, the growth in [7] is 72.8%; in [8], 42.5%; in [9] it was 42.7%; in assay [10] it was 52.4%; in assay [11] it was 12.8%; in assay [12], 19.2%. Moreover, the results for the growth in [13], in [14] and in assay [16] were 18.6%, 21% and 31.1%, respectively.
On to `Cc1nc2ccc(CN(C)c3ccc(C(=O)N[C@@H](CCC(=O)O)C(=O)O)s3)cc2c(=O)[nH]1`, for which the growth is 56.6% in [1]; 67.6% in assay [2]; 55.3% in assay [4]; 71.8% in [5]; 57.3% in assay [6]; 73.2% in assay [7]. In addition, the growth in assay [8] was 43.8%; in [9], 55.4%; in assay [10], 57.4%; in assay [11] it was 61.6%; in assay [12], 71.4%; in assay [13], 23.3%. Moreover, the growth was 40% in [14], 28.5% in assay [16] and 73.4% in assay [15].
As to `Nc1ncn(C2OC(CO)C(O)C2O)c(=O)n1` (stereo unspecified), the growth in [1] was -25.4% (active); in [2], 85.9%; in [3] it was -30.3% (active); in assay [4] it was 12.3%; in assay [5], -39.8% (active); in assay [6] it was -13.7% (active). The growth was 3.64% (active) in assay [7]; 15.1% in assay [8]; 10.6% in assay [9]; -9.44% (active) in [10]; 3.05% (active) in [11]; 29.3% in assay [12]. Also, the growth in [13] is 11.5%; in [14] it was -32% (active); in assay [16], -1.48% (active); in [15] it was -15.8% (active).
For the compound `Cc1cn(C2CCCCO2)c(=O)nc1NO` (stereo unspecified), the growth in [1] was 111%; in [17], 101%; in assay [2], 109%; in [4], 119%; in assay [5], 113%; in assay [6] it was 109%. The growth is 86.8% in [7]; 107% in assay [8]; 105% in [9]; 107% in [10]; 97.6% in [11]; 105% in [12]. Besides, the growth in assay [13] is 80.3%; in assay [14], 111%; in assay [16], 101%; in assay [15] it was 102%.
As to `NC(=O)SCC(=O)Nc1ccc(S(N)(=O)=O)cc1`, the growth in [1] was 108%; in assay [17] it was 104%; in assay [3], 106%; in [4], 108%; in assay [5], 112%; in assay [6], 107%. The growth in assay [7] is 99.6%; in assay [8] it was 105%; in assay [9] it was 98.2%; in assay [10] it was 111%; in assay [11] it was 106%; in [12] it was 99.2%. Moreover, the growth in [13] is 104%; in assay [14], 109%; in [16], 102%; in assay [15], 101%.
